From PubChem
AmpC inh detg – inhibitors of E. coli AmpC beta-lactamase with detergent | AmpC hydrolysis of nitrocefin, absorbance 480 nm, 0.01% Triton | Potency, µM (titrated, usually from 114 µM), for the others: at the highest dose activity change, negative = inhibition, usual class: inhibitors | 370,000 tested, 0.041% active;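 further: 0% = no-compound wells and -100% = no-enzyme wells; nearly all actives have a fitted effect of over 25% in size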
Target sequence (P00811 whole entry, looked up): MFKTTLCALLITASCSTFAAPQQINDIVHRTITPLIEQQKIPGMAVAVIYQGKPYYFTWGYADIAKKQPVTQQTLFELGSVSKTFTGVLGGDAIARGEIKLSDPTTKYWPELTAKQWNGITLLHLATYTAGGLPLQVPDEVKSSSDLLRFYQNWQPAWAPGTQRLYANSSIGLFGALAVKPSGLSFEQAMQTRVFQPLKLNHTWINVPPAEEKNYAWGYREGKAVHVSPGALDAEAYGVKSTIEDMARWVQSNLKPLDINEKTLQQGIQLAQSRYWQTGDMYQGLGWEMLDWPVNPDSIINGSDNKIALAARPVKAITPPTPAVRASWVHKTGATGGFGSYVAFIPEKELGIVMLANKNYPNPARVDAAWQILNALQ
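20 mM phosphate pH 7.0 + 0.01% (detergent screen) or 0.0001% Triton X-100; 5.3 nM AmpC reagent; cpd preinc 15 min RT; nitrocefin (800 uM stock) to start; A480 q20 s × 4 min; Activity was normalised to no-enzyme and no-compound control wells.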
AmpC inh no detg – blocks E. coli AmpC beta-lactamase in detergent-free assay | P00811 | AmpC nitrocefin hydrolysis, absorbance 480 nm, 0.0001% Triton | Potency, µM (highest dose often 57.1 µM), inactives show at the top dose activity change, negative = inhibition, usual class: inhibitors | 330,000 tested, 0.52% active;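 further: plate controls were no compound for no effect and no enzyme for full effect; nearly all actives have a fitted effect of over 20% in size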
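AmpC (5.3 nM in the dispensed reagent) in 20 mM phosphate pH 7.0 with 0.01% (detergent screen) or 0.0001% Triton X-100 was preincubated with compounds for 15 min at room temperature. Nitrocefin was then added from an 800 uM solution, and hydrolysis was followed at 480 nm.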
Sm TGR inh – inhibitors of Schistosoma mansoni thioredoxin glutathione reductase; Potency, µM (highest dose often 114 µM), inactives show top-dose activity change, negative = inhibition, hits mostly inhibitors; AID 485364; 360,000 tested, 3% active; purified TGR, DTNB reduction, TNB absorbance 405 nm; further: nearly all actives have a fitted effect of over 60% in size
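TGR 20 nM + NADPH 100 uM (dispensed conc.), cpd preinc 15 min RT; start with NADPH (500 uM addition) then DTNB (15 mM addition). Kinetic TNB absorbance, 405 nm filter. Four-parameter Hill fit across titration.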
* hit, by the source's call; ? = inconclusive; . = no result shown; [ ] = another dose, or the depositor's remark. A selection: hits, their analogues and other compounds. The true share with any hit is near 3.3%. The call rests on the fitted dose curve; in most records, active means well fitted curve in the direction sought with a large enough effect; inconclusive means small, poorly fitted or top-dose-only effect, or another doubt; inactive means no such curve, though single readings can be large; an effect the other way counts as inactive or inconclusive. Unless noted, on the % scale 0 is the no-effect control and ±100 the full control effect; potency means the concentration at half of the fitted maximal effect.

SMILES	AmpC inh detg	AmpC inh no detg	Sm TGR inh
Cc1ccc(N2CC(NC(=O)c3ccc(S(=O)(=O)N4CCCC4)cc3)CC2=O)cc1C (stereo not drawn)	2.8%	.	6.9%
O=C(Oc1ccc[nH]c1=O)c1cc([N+](=O)[O-])cc([N+](=O)[O-])c1	2.0%	-5.5%	79.4µM*
CC(C)c1ccc(Nc2c(-c3ccccn3)nc3ccccn23)cc1	3.7%	.	-4.0%
CC(=O)c1ccc(-c2ccc(C(=O)NC3CCCCCC3)o2)cc1	?	-22.4%[11.4 µM]	22.4µM*
CC(=O)N(Cc1c(C)nn(-c2ccccc2)c1Cl)c1ccc(Cl)cc1	-1.6%	160.3%	2.1%
Cc1noc(C)c1S(=O)(=O)NCC(=O)O	-6.3%	-7.6%	5.2%
COc1ccccc1-c1ccnc2c(-c3ccc(Br)cc3)c(C)nn12	-1.4%	.	-2.4%
Cc1ccccc1NN=Nc1nc2c([nH]1)c(=O)n(C)c(=O)n2C	?	-25.0%	56.2µM*
CCOC(=O)c1ccc(N2C(=O)CC(Nc3ccc(O)cc3)C2=O)cc1 (stereo not drawn)	-2.2%	-16.3%	-2.3%
O=C(CSc1ccc2nnc(-c3cccc(F)c3)n2n1)NCc1ccco1	-9.9%	-10.6%	?
Cc1ccc(CNC(=O)c2sc3nc(C)cc(C)c3c2-n2cccc2)cc1	4.0%	.	-16.0%
COc1ccc(NC(=O)CCc2nnc3n(Cc4ccccc4Cl)c(=O)c4ccccc4n23)cc1	-1.5%	.	2.9%
CC(/C=N/n1c(-c2ccc(C)cc2)n[nH]c1=S)=C\c1ccco1	-0.1%	-42.3%	-25.0%
CNC(=O)CSc1nnc(-c2ccco2)n1-c1ccccc1	-1.9%	-5.3%	-1.3%
CCOc1ccc(OCC)c(C2C(C#N)=C(N)N(c3cccnc3)C3=C2C(=O)CC(C)(C)C3)c1 (stereo not drawn)	-14.5%	94.3%	22.4µM*
Cc1cccc(C)c1NC(=O)CNC(=O)CNC(=O)Cc1cccc2ccccc12	1.0%	24.2%	6.31µM*
CC(C)NC(=S)N/N=C/c1sc(N2CCCCC2)nc1-c1cccs1	-12.0%	-6.3%	6.0%
O=C(NC1CCC(O)CC1)c1ccc(-c2ccc(Cl)cc2)o1 (stereo not drawn)	-16.1%	29.9%	-5.2%
C[n+]1c2ccccc2nc2ccc(NCCO)cc21	3.2%	-7.1%	10µM*
COc1ccc(C2CC(=O)N3CN(Cc4ccco4)CSC3=C2C#N)cc1 (stereo not drawn)	-6.7%	-34.2%	39.8µM*
CCOC(=O)c1sc(NC(=O)C(C)(C)C)cc1C	?	10µM*	-1.7%
O=C(Cc1ccc(F)cc1)OCC(=O)c1cc2ccccc2o1	-8.4%	-24.7%	0.0%
COCCn1c(N2CCN(c3ccccc3)CC2)nc2c1c(=O)n(C)c(=O)n2C	3.3%	68.2%	0.0%
O=C(CN1CCC(n2nnc3cc(F)ccc32)CC1)NCc1ccco1	-2.4%	-2.5%	44.7µM*
CSc1cccc(NC(=O)/C=C/c2ccccc2)c1	?	-32.7%	1.6%
SMILES	AmpC inh detg	AmpC inh no detg	Sm TGR inh
NC(=O)c1ccc(N=Cc2c(O)n(Cc3ccco3)c(=O)[nH]c2=O)cc1	-1.1%	-24.7%	39.8µM*
O=C(Cn1c(=O)oc2ccccc21)NCc1ccccc1Cl	-3.3%	.	6.2%
COCCn1c(C)cc(O)c(C(c2ccccc2)N2CCCCC2)c1=O (stereo not drawn)	10.3%	.	-3.2%
O=C(CCCN1C(=O)/C(=C/c2ccccc2Cl)SC1=S)NNC(=O)c1ccc(Cl)cc1	-9.4%	-19.4%	-0.1%
COc1ccc(-c2n[nH]c3c2C(c2ccc(Cl)cc2Cl)NC3=O)cc1 (stereo not drawn)	1.2%	.	-1.1%
COc1ccccc1-c1cc(C(F)(F)F)nc(S(C)(=O)=O)n1	-5.7%	-11.2%	28.2µM*
CCNc1ccccc(C(=O)/C=C/c2ccc3c(c2)OCO3)c1=O	-4.1%	-36.9%	2.51µM*
Cc1ccccc1NC(=O)CSc1nccn1C	0.6%	.	9.5%
Cc1ccc(C)c(N2CCN(C(=O)c3ccc(NC(=O)c4nsc5ccccc45)cc3)CC2)c1	17.2%	.	26.2%
N#C/C(=C(/O)C(Cl)(Cl)Cl)c1nc2ccccc2[nH]1	-0.2%	-40.5%	3.98µM*
Cc1ccc(NN=C2c3ccccc3-c3ccccc32)cc1	?	11.2µM*	-24.6%
